Measured values as given in PubChem BioAssay (NCI).
The panel holds about 83,000 compounds, 20% with a hit somewhere; the sample as a whole holds those more often.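 Assay: single dose, 48 h. Readout: percent growth (0 = no net growth; negative = cell death). Active: <10.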 Active and inactive are the calls of the source.

What follows are molecules tested on MDA-MB-468 breast (assay: NCI-60 one-dose screen, 48 h (100 = growth as untreated, 0 = no growth, -100 = all killed)). Conditions: 10 µM unless noted.
In the case of CC1(C)[C@@H](O)CC[C@]2(C)[C@H]3CC[C@@H]4[C@H]5[C@H](C(=O)/C=C\c6ccncc6)CC[C@]5(O)CC[C@@]4(C)[C@]3(C)CC[C@@H]12, the growth is reported as 17.5% (inactive).
With O=C1c2ccccc2C(=Cc2ccccc2)c2ccccc21 the growth was -7.09% (active).
For CCCCCC#CC1OC23CCCCC2C(C#N)(C(=N)O3)C1(C#N)C#N (stereo not given), the growth was 92.6% (inactive).
In the case of C#Cc1nc(/C=C/CCCCCCC(=O)NO)cs1, the growth is reported as 54.8% (inactive).
CN1CCN(Cc2ccc(NC(=O)c3cncc(C#Cc4ccc(N)nc4)c3)cc2C(F)(F)F)CC1 was tested, and the growth was -8.99% (active).
In the case of Cc1cc(Nc2ccc(C(=O)N3CCCC3)cc2)nc(NCCCNc2ccnc3cc(Cl)ccc23)n1, the growth is reported as 40% (inactive).
In the case of Nc1nc(Nc2ccccc2)c2ncn(Cc3ccc4c(c3)OCO4)c2n1, the growth is reported as 13.4% (inactive).
O=[N+]([O-])c1cccc(C2c3ccccc3Oc3ccccc32)c1 was tested, and the growth was 95.4% (inactive).
O=C(O)c1ccc(NC(=O)c2ccc(-c3cccc([N+](=O)[O-])c3)o2)cc1 was tested, and the growth was 99.8% (inactive).
In the case of C=C(C)[C@@H]1CC[C@@]2(C(=O)O)CC[C@]3(C)C(CCC4[C@@]5(C)CCC(OS(=O)(=O)c6ccccc6)C(C)(C)C5CC[C@]43C)C12 (stereo not given in full), the growth is reported as 53.9% (inactive).
In the case of O=C1CCCC1[n+]1ccccc1 (stereo not given), the growth is reported as 120% (inactive).
With CC(=O)Nc1nc(N)nc(NC(C)=O)c1N=O the growth was 118% (inactive).
In the case of CCCCCCCCCCCCCCn1c2ccccc2c2c3c(c4c5cc(OC)ccc5oc4c21)C(=O)NC3=O, the growth is reported as 106% (inactive).
O=C(C(Br)Br)C(Br)C(Br)c1ccccc1 (stereo not given) was tested, and the growth was 9.8% (active).
In the case of COc1ccccc1/C=C/C(=O)/C=C/c1ccccc1O, the growth is reported as -56.1% (active).
CCCCn1c(=O)c(C2CNC(=O)c3ccccc3N2)cc2ccccc21 (stereo not given) was tested, and the growth was 107% (inactive).
For N#Cc1c(-c2ccc(Br)cc2)cc(-c2c[nH]c3ccccc23)nc1N, the growth was 7.56% (active).
With CC(C)c1nc2ccccc2n1CC(=O)N/N=C/c1cccc(O)c1 the growth was 98.4% (inactive).
For Nc1ncnc2c1c(C(F)(F)F)cn2[C@@H]1O[C@H](CO)[C@@H](O)[C@H]1O, the growth was -41.1% (active).
In the case of CC1Cc2c(Cl)ncnc2N(C)c2ccccc21 (stereo not given), the growth is reported as -31.5% (active).
In the case of CN(CCC#N)c1ccc(/C=C(\C#N)c2cccc(C(F)(F)F)c2)cc1, the growth is reported as 23.4% (inactive).
With Cc1ccc(Cc2cnc(NC(=O)/C=C/c3ccc(C)o3)s2)cc1 the growth was -0.221% (active).
CC(C)CCC[C@@H](C)[C@H]1CC[C@H]2[C@@H]3CC[C@H]4C/C(=N/O)CC[C@]4(C)[C@H]3CC[C@]12C was tested, and the growth was 99% (inactive).
In the case of [2H]C1([2H])[C@H](C)O[C@H](C)C([2H])([2H])N1c1ccc(NC(=O)c2cccc(-c3ccc(OC(F)(F)F)cc3)c2C)cn1, the growth is reported as 41.9% (inactive).
In the case of COc1ccccc1N1CCN(C2=C(Cl)C(=O)c3ncccc3C2=O)CC1, the growth is reported as -55.3% (active).
COc1ccc(C2CC(c3ccccc3)=NN2c2nc(C)c(C(C)=O)s2)cc1 (stereo not given) was tested, and the growth was 100% (inactive).
COC(=O)c1cnc2c(c1)Oc1ccccc1-c1ccnn1-2 was tested, and the growth was 101% (inactive).
CC/C=C\C/C=C/C=C1/C(=O)C=C[C@@H]1C/C=C\CCCC(=O)OC was tested, and the growth was 19.8% (inactive).
For O=C(N/N=C/c1ccc(Cl)cc1Cl)c1ccc2nc(-c3ccc(Cl)cc3)[nH]c2c1, the growth was -44.1% (active).
O=C1C(OCCOc2ccccc2)=C(OCCOc2ccccc2)C(=O)c2ccccc21 was tested, and the growth was 72.9% (inactive).
Cc1ccc(S(=O)(=O)NCCCNc2cc(-c3cn(C(C)(C)C)nc3-c3cccc(O)c3)ccn2)cc1 was tested, and the growth was 35.5% (inactive).
For C#CCO[C@H]1CC(CC#C)(CC#C)C(=O)[C@@H]2[C@H]1[C@H]1C[C@@H]3[C@@]4(C)CCC[C@@](C)(C(=O)OC)[C@@H]4CC[C@@]23C=C1C(C)C, the growth was 94.7% (inactive).
For CN(C)CCCSc1ccccc1NC1=C(Cl)C(=O)C(Nc2ccccc2SCCCN(C)C)=C(Cl)C1=O, the growth was -61.4% (active).
In the case of CCc1ccc(CCCC(=O)O)cc1, the growth is reported as 107% (inactive).
In the case of O=S(=O)(NCCNc1nccc(-c2c(-c3cccc(O)c3)nc3occn23)n1)c1ccc(Br)cc1, the growth is reported as 26.6% (inactive).
In the case of CCCCc1ccc(NC(=O)C(F)(F)F)cc1, the growth is reported as 109% (inactive).
In the case of O=C(Nc1ccc(Oc2ccc(Nc3nc4ccccc4s3)cc2)cc1)Nc1ccc(Cl)c(Cl)c1, the growth is reported as 8.01% (active).
Cc1cn(-c2cc(NC(=O)c3cncc(C#Cc4cnc(N)c5ncccc45)c3)cc(C(F)(F)F)c2)cn1 was tested, and the growth was 67.3% (inactive).
In the case of CC(=O)c1c[nH]c2ccc(-c3ccnc(Nc4ccc(NC(=O)c5cccc(F)c5)c(CN5CCOCC5)c4)n3)cc12, the growth is reported as -32.9% (active).
For CCNC(=O)Oc1ccc(/C(=C(\C)c2ccccc2)c2ccc(OCCN(CC)CC)cc2)cc1, the growth was 79.3% (inactive).
